High-throughput results: PubChem, several laboratories
PKA-R1A activ – activators of PKA-R1A holoenzyme, primary screen, biochemical, fluorescence polarization, Cy5-IP20, bovine R1A, mouse PKAc | cAMP-dependent protein kinase type I-alpha regulatory subunit (Bos taurus) + … | PKA-R1A dissociation; scaled: DMSO 0%, 113 µM cGMP 100% | activation, % at 11.4 µM | 340,000 tested, 0.083% active | AID 504707, 2011;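 active = percent activation above the mean of all tested compounds plus 3 SD, cut at about 19% in these data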;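 note: higher means more PKAc released from R1A so a rise in polarization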
PKA-R2B act – activators of PKA-R2B holoenzyme, primary screen, biochemical, fluorescence polarization, Cy5-IP20, human; cAMP-dependent protein kinase catalytic subunit beta (Homo sapiens) + cAMP-dependent …; PKA-R2B holoenzyme dissociation; R2B truncated from residue 108, S112A mutant; 0% DMSO only, 100% 113 µM cGMP; activation, % at 11.4 µM; 340,000 tested, 0.079% active; AID 504700, 2011;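 active = activation above a cutoff set at the mean over all compounds plus 3 SD, cut at about 18% in these data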;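 note: higher means more holoenzyme dissociation and a rise in polarization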
CendR NRP1 mod – modulators of CendR peptide binding to NRP-1, primary screen, biochemical, fluorescence polarization, uHTS | Neuropilin-1 (Homo sapiens), O14786 | FAM-RPARPAR peptide binding to NRP-1 | inhibition, % at 25 µM | 360,000 tested, 0.85% active;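 active = inhibition or corrected inhibition above about 18%, plus a signal ratio from 0.5 to 1.5, limit read from the data, passing the limit was not always enough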
Target sequence (O14786 whole entry, looked up): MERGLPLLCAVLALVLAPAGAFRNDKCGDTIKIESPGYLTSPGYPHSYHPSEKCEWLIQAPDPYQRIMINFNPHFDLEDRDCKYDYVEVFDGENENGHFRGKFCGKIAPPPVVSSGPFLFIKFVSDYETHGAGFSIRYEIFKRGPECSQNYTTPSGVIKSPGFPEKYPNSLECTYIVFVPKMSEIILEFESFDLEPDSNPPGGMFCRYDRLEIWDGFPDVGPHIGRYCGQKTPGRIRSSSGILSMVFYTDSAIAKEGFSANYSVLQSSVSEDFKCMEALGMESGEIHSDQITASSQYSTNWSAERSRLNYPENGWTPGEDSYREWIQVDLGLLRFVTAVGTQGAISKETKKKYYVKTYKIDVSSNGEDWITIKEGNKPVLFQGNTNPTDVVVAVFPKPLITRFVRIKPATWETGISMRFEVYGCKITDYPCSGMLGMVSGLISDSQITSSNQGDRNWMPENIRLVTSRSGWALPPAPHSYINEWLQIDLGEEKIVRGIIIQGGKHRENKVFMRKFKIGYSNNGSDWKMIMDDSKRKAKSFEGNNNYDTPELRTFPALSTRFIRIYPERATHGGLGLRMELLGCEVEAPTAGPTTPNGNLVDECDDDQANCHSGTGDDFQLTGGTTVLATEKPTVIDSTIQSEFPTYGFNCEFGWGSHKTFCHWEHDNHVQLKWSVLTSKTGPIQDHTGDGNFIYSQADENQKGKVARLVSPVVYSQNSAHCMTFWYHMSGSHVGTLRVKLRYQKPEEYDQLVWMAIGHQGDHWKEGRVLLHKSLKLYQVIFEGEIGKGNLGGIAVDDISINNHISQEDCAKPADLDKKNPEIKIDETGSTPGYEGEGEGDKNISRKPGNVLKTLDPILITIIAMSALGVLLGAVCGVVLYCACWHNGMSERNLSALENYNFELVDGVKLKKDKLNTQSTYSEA
ATG4B inhibitor – ATG4B protease inhibitors, primary screen, biochemical, fluorescence, uHTS | 340,000 tested, 0.51% active | ATG4B cleavage of LC3-PLA2, NBD-HPC fluorescence, 1 h | inhibition, % at 8.33 µM; in the data active = inhibition above about 40%
VLA-4 inh – inhibition in human VLA-4 binding assay, primary screen, VLA-4 allosteric modulator project, MLPCN library, flow cytometry, VLA-4 expressing cells | Integrin alpha-4 (Homo sapiens), P13612 | ligand binding flow cytometry | inhibition, % (about 7 µM as worked out from the volumes in the protocol) | 330,000 tested, 0.2% active | AID 2557, 2010
ATG4B confirm – ATG4B protease inhibitors, retest, confirmation, biochemical, fluorescence, single concentration; AID 504757, 2011; inhibition, % at 8.33 µM; 320 tested, 92% active; shares compounds with ATG4B inhibitor; ATG4B protease fluorescent substrate cleavage assay; in the data active = inhibition above about 39%
PLA2 ctr – PLA2 enzyme inhibition, counter-screen for ATG4B inhibitor project, biochemical, single concentration, uHTS hits | inhibition, % at 8.33 µM | shares compounds with ATG4B inhibitor | 1,600 tested, 66% active | purified PLA2, NBD-C6-HPC fluorescence, 45 min | AID 588402, 2011
Hits are given with their value; . = inactive; / = not tested or not shown; ! = repeats disagree. A selection: hits, their analogues and other compounds. The true share with any hit is near 1.6%. Cut-off read from the data, not from the text of the source, unless noted: active = inhibition above about 50%; inactive = the rest.

SMILES	PKA-R1A activ	PKA-R2B act	CendR NRP1 mod	ATG4B inhibitor	VLA-4 inh	PLA2 ctr	others
Cc1cccc2[nH]c(CN(C)Cc3nc(CC4CC4)no3)nc12	.	.	.	.	.	/
O=C(Oc1c(-c2ccccc2)oc2ccccc2c1=O)c1ccccc1	.	.	.	45.1	.	64.0
COc1cc(C(C)=O)ccc1OCC(=O)OC(C)C(=O)c1ccc(F)cc1 (stereo not drawn)	.	.	.	.	.	/
O=C1NC(c2ccc(Cl)cc2)Oc2ccccc21 (stereo not drawn)	.	.	.	.	.	/
COc1ccc(CN2C[C@@H](CO)O[C@@H](n3cnc4c(NCc5ccco5)ncnc43)C2)cc1	/	/	.	/	/	/
CCN(CC)c1ccc(N2C(=O)CSC2=S)cc1	.	.	.	66	.	63
O=C1ON=C(c2ccccc2)/C1=C/c1ccc(-c2ccccc2[N+](=O)[O-])o1	.	.	.	69	.	51
O=C1CCC([N+](=O)[O-])C(c2cc3c(cc2Cl)OCO3)N1 (stereo not drawn)	.	.	.	.	.	/
Cn1c(SCc2ccccc2)nnc1-c1c[nH]c2ccccc12	.	.	.	.	.	/
Cc1cccc(C(=O)O/N=C2\CCCc3ccccc32)c1	.	.	.	45	.	.
CC(=O)c1c(C)n(-c2ccccc2)c2ccc(OCC(N)=O)cc12	.	.	.	47	.	52
COc1ccccc1C1c2ccc3ccccc3c2Oc2ncn(CCN(C)C)c(=N)c21 (stereo not drawn)	.	.	.	.	.	/
CCOC(=O)c1c(NS(=O)(=O)Cc2ccccc2)sc2c1CCCC2	.	.	.	.	.	/
O=C(CN1CCN(S(=O)(=O)c2ccccc2)CC1)Nc1ccccc1C(=O)NC1CC1	.	.	.	.	.	/
COc1ccc(/C=C2\SC(=Nc3ccccc3Cl)NC2=O)c(OC)c1	.	.	.	/	/	/
Cc1ccc(C(=O)N/N=C(/CC(=O)c2cccs2)C(F)(F)F)cc1	.	.	.	41	.	.
O=C(COC(=O)c1ccc2c(c1)OCO2)Nc1ccccc1Cl	.	.	.	.	.	/
COc1ccccc1N(C)S(=O)(=O)c1ccc(C(=O)NCC(C)C)cc1	.	.	.	.	.	/
CCOC(=O)c1cn(Cc2cccc(Cl)c2)nn1	.	.	.	.	.	/
COc1ccc(-n2c(CCc3ccccc3)nnc2SCC(=O)c2ccccc2)cc1	.	.	.	60	.	61
O=C(Nc1ccc(Cl)cc1)Nc1ccccc1CC[N+](=O)[O-]	.	.	.	65	.	71
Nc1c(N2CCN(c3ccccc3)CC2)c2ccccc2oc1=O	.	.	.	43	.	.	ATG4B confirm=78
CNC(=S)N/N=C/c1c(C)nn(-c2ccccc2)c1Cl	.	.	.	.	/	/
COc1ccc(C2=CC3=C(Br)C(=O)C(C)(OC(=O)c4ccc(Cl)nc4)C(=O)C3=CO2)cc1 (stereo not drawn)	/	/	/	67	.	59
COc1cccc(Nc2nc(C(N)Cc3ccc(Cl)cc3)cs2)n1 (stereo not drawn)	/	/	.	/	/	/
SMILES	PKA-R1A activ	PKA-R2B act	CendR NRP1 mod	ATG4B inhibitor	VLA-4 inh	PLA2 ctr	others
c1ccc(CCNc2cc(-c3ccc4ccccc4c3)nc3ccnn23)nc1	/	/	.	/	/	/
CNC(=O)CSc1nc2nc(C)cc(C)n2n1	.	.	.	.	.	/
CC(C)(C)C(=O)OCCNc1nc(-c2ccccc2)nc2ccccc12	.	.	.	54	.	63
COc1cc(NC(=S)Nc2cccc(Cl)c2Cl)c(OC)cc1Cl	.	.	.	40	.	60
Cc1ccccc1NC(=O)/C(=C/c1ccccc1)c1ccccc1	.	.	.	43	.	.	ATG4B confirm=65
O=C1C(C=NCc2ccccn2)=C(O)c2ccccc21	.	.	.	.	.	/
CCCc1c(C(=O)N/N=C/c2ccoc2)nnn1-c1nonc1N	.	.	.	/	/	/
CC(C)c1ccc(Nc2nnc(SCC(=O)NCC3CCCO3)s2)cc1 (stereo not drawn)	.	.	.	.	.	/
O=C(NCC[C@@H]1CC[C@@H](NC(=O)c2cnccn2)[C@@H](CO)O1)c1ccc2c(c1)OCO2	/	/	.	/	/	/
NS(=O)(=O)c1cc(C(=O)NC2CCSc3ccccc32)ccc1Cl (stereo not drawn)	.	.	.	54	.	.	ATG4B confirm=43
Cc1nnc(N2CCC(C(=O)NC3CCC(C)CC3)CC2)c2nn(-c3ccc(Cl)cc3)c(C)c12 (stereo not drawn)	.	.	.	.	.	/
Cc1cccc2c1N(CCOc1ccc(C(C)(C)C)cc1)C(=O)C2=O	.	.	.	57.3	.	.	ATG4B confirm=51.8
NC(=O)COc1ccc(Nc2nnc(-c3ccc(O)cc3)c3ccccc23)cc1	.	.	.	57	.	69
CCCOc1ccc(C2=NNC(c3cccs3)=Nc3ccc(OC)cc32)cc1	.	.	.	49	.	77
CC(=O)c1cccc(NC(=O)C2Cc3c(-c4cccc(F)c4)ccnc3O2)c1 (stereo not drawn)	/	/	.	/	/	/
CCOc1ccccc1C(=O)N/N=C/c1coc2ccc(C)cc2c1=O	.	.	.	65	.	76
C/C=C/c1ccc(OCCOc2cc(C=O)ccc2OC)c(OC)c1	.	.	.	47	.	.
COC(=O)c1ccc(CSc2nc3ccc(Cl)cc3[nH]2)o1	.	.	/	.	.	/
O=C(CN1C(=O)COc2ccc(Cl)cc21)NCC1CCCO1 (stereo not drawn)	.	.	.	.	.	/
CCC(=O)N1CCN(c2ccccc2NC(=O)COc2ccc(C(C)C)cc2)CC1	.	.	.	.	.	/
Cc1cccc(NC(=O)CN2CCN(C(=O)c3c(C)nn(Cc4ccccc4)c3C)CC2)c1C	.	.	.	.	.	/
Cc1ccc(C(=O)NCCN2CCC(n3c(=O)[nH]c4ccccc43)CC2)cc1	/	/	.	/	/	/
CCCCNC(=O)C1C(c2ccc(OC)cc2)=Nc2ccccc2N1C(=O)c1cccnc1 (stereo not drawn)	/	/	.	/	/	/
